# In PubChem BioAssay AID504441 (Broad Institute, 2011):
# In all, about 310,000 compounds went through this assay and about 1,300 (0.42%) were called active. The entries come from a sample that favours actives as a whole. Unmarked numbers belong to inactive results. Cut-off read from the data, not from the text of the source: active = inhibition above about 50%; inactive = the rest.
# Biological target: Dual specificity tyrosine-phosphorylation-regulated kinase 1A (Rattus norvegicus) (UniProt Q63470)
# Assay: rat Dyrk1A kinase inhibitors, primary screen, biochemical, single point, plate reader (AID 504441);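 note: plate controls were vehicle with enzyme for no effect and no enzyme for full effect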
# Settings: ADP-Glo luminescence, NFATc1 peptide, at 12.5 µM, hits give high values
row,Compound,inhibition
1,O=C(O)c1ccc(NN=CC2=C(N3CCOCC3)/C(=C/c3ccccc3)CC2)cc1,17.6%
2,CNN/C(N=Cc1ccc([N+](=O)[O-])s1)=N\S(=O)(=O)c1cc(C)c(Cl)cc1SCc1ccccc1,1.25%
3,O=C(NN=CC=Cc1ccccc1)C(O)C(O)C(=O)NN=CC=Cc1ccccc1 (configuration not stated),1.04%
4,CC(=O)Nc1cccc(-c2cnc3ccccc3n2)c1,50.4% (active)
5,COc1ccc(Cl)cc1C=CC=Nc1ccc(S(N)(=O)=O)cc1,-0.507%
6,N#CC1=C(N)Oc2cc(N)ccc2C1c1ccccc1 (configuration not stated),0.0153%
7,Cc1nc(Nc2ccccc2C)c2cnn(C)c2n1,-5.25%
8,N#CCc1c[nH]c2ccc([N+](=O)[O-])cc12,20%
9,O=C1/C(=C\c2ccc([N+](=O)[O-])cc2)CS(=O)(=O)C/C1=C/c1ccc([N+](=O)[O-])cc1,2.21%
10,CC(C)c1cc(N=O)cc(C(C)C)c1O,7.15%
11,NC(=O)C1(Nc2ccccc2Cl)CCCC1,-0.756%
12,CC(C)c1ccc(/C=C/C(=O)NNC(=O)c2cccnc2)cc1,11.1%
13,COc1ccc(S(=O)(=O)N(C)C[C@@H]2Oc3ccc(NS(=O)(=O)c4cn(C)cn4)cc3C(=O)N([C@@H](C)CO)C[C@@H]2C)cc1,0.973%
14,CCOc1cc(/C=C2\SC(N3CCCC(C)C3)=NC2=O)ccc1O (configuration not stated),31.5%
15,CC(C)(C)OC(=O)N(Cc1ccccc1)Cc1ccc(OCc2cccc(NC(=O)c3ccccc3)c2)cc1,-3.26%
16,Oc1ccc(-c2[nH]ncc2-c2nc3ccccc3s2)c(O)c1,66.5% (active)
17,C[C@H]1CN([C@@H](C)CO)C(=O)Cc2cc(NC(=O)Cc3ccccc3)ccc2O[C@H]1CN(C)S(=O)(=O)c1cccs1,-0.989%
18,CCc1n[nH]c(=S)n1/N=C/c1c[nH]c2ccc(Br)cc12,50.2% (active)
19,COCCN(C(=O)C(C)N1C(=O)c2ccccc2C1=O)c1c(N)n(CC(C)C)c(=O)[nH]c1=O (configuration not stated),-2.22%
20,O=C(Nc1ccc(S(=O)(=O)N2CCOCC2)cc1)C1CCN(S(=O)(=O)c2ccc(Cl)cc2)CC1,7.12%
21,Cc1[nH]c2ccccc2c1CCN(Cc1cccs1)C(=S)NC(C)(C)C,-4.25%
22,O=C(NCc1ccco1)c1sc2cccc(F)c2c1Cl,1.99%
23,Cc1ccc(S(=O)(=O)N2C[C@@H]3CCCC[C@@H]3[C@@H](C)[C@H]2c2cn(Cc3ccccc3)c3ccc(F)cc23)cc1,-0.552%

row,Compound,inhibition
1,OCC(O)C1OCOC(C(O)CO)C1O (configuration not stated),-1.78%
2,COc1ccc(NC(=O)CCN2C(=O)/C(=C/c3ccc4c(c3)OCO4)SC2=S)cc1,-2.32%
3,COc1ccc(C(CNC(=O)c2cccc(S(=O)(=O)Nc3ccc(Br)cc3)c2)N(C)C)cc1 (configuration not stated),-0.345%
4,CN(C)C(=S)N=c1ssc(=S)n1Cc1ccco1,0.385%
5,CC(C)Sc1nc(N)nc2c1ncn2C1OC(CO)C(O)C1O (configuration not stated),-4.63%
6,COc1ccc(S(=O)(=O)N(C)C[C@@H]2Oc3ccc(NC(=O)Nc4c(C)noc4C)cc3C(=O)N([C@H](C)CO)C[C@@H]2C)cc1,1.82%
7,O=C(Cc1ccc([N+](=O)[O-])cc1)NCCc1ccc2c(c1)OCO2,3.06%
8,O=C(NCC1(N2CCCCC2)CCCCC1)c1cccc(S(=O)(=O)Nc2ccccc2Cl)c1,-5.86%
9,O=C(NCCc1ccccc1)C1CCN(S(=O)(=O)c2ccc(Br)s2)CC1,60.5% (active)
10,Cc1ccnc(NS(=O)(=O)c2ccc(NC(=O)c3oc4ccc(F)cc4c3C)cc2)n1,1.02%
11,O=C(O)C(CCc1ccccn1)c1ccccc1 (configuration not stated),3.61%
12,CC/C(=C(/c1ccccc1)c1ccc(OCC[N+](C)(C)C)cc1)c1ccccc1,7.18%
13,Cc1ccnc(NS(=O)(=O)c2ccc(NC(=O)c3oc4ccccc4c3C)cc2)n1,28.5%
14,N#Cc1cccc(CN2CCC(=O)N(CCO)CC2)c1,12.9%
15,COc1ccc2c(Cl)c(C(=O)NCc3ccco3)sc2c1,54.5% (active)
16,NS(=O)(=O)c1ccc(-c2ccc(/C=C3\SC(=O)NC3=O)o2)cc1,87.9% (active)
17,CC(=O)Nc1cccc(-c2nc3ccccc3s2)c1C,-0.865%
18,CCOCCCNC(=O)C(NC(=O)c1ccccc1O)c1ccccc1 (configuration not stated),2.95%
19,CCOc1cc(/C=C2\SC(N3CCCCC3)=NC2=O)ccc1O,62.2% (active)
20,COc1ccc(-c2cc(=O)c3c(O)cc(O[C@@H]4O[C@H](CO[C@@H]5O[C@@H](C)[C@H](O)[C@@H](O)[C@H]5O)[C@@H](O)[C@H](O)[C@H]4O)cc3o2)cc1O,-6.42%
21,COc1cc2[nH]c(O)c(C=O)c2cc1OC,3.93%
22,Cc1cc(OCCCC(=O)Nc2cc(S(=O)(=O)N3CCOCC3)ccc2N2CCOCC2)ccc1Cl,1.11%
23,NN=C(NN=Cc1ccccc1)c1ccccc1,-4.79%

row,Compound,inhibition
1,O=C(OCCOc1ccccc1Cl)c1cc(S(=O)(=O)N2CCCCC2)ccc1N1CCOCC1,-7.28%
2,CC(=O)C1C(c2cccc(Oc3ccccc3)c2)NC(=O)NC1(O)C(F)(F)F (configuration not stated),-5.37%
3,O=C(C1CCN(S(=O)(=O)c2ccc(Br)s2)CC1)N1CCN(c2ccccc2)CC1,2.78%
4,CC(=O)Oc1ccc2c(C)c(CC(C)O)c(=O)oc2c1 (configuration not stated),2.53%
5,COc1cccc(C(=O)NNC(=O)/C=C/c2ccccc2)c1,59.9% (active)
6,Oc1ccc(-c2csc(Nc3cccnc3)n2)cc1,53.9% (active)
7,COc1cc(/C=C/c2ccc(/C=C/c3cc(OC)c(OC)c(OC)c3)cc2)cc(OC)c1OC,-1.84%
8,O=C(Cc1ccc(Cl)cc1)c1ccccc1,-1.54%
9,COC1=CC(=O)OC(C)(c2ccccc2)C1 (configuration not stated),1.06%
10,O=S1(=O)CSCS(=O)(=O)C1,-4.37%
11,CC(=O)Nc1cccc(Nc2nc(-c3cccs3)nc3ccccc23)c1,26.8%
12,CCn1c(NC(=O)c2ccccc2)c(-c2cccs2)c(=O)c2ccccc21,65.9% (active)
13,CN(O)C(=S)c1ccccc1,-0.499%
14,COc1cccc(C=CC(=O)C=CC=Cc2ccccc2)c1,-2.98%
15,CN(CCc1ccccc1)C(=O)c1cccc(NC(=O)Cc2cccc(NC(=O)C3CCCN(C(=O)C4CCC4)C3)c2)c1 (configuration not stated),-0.693%
16,COc1ccc2nc(N3C(=O)C(O)=C(C(=O)c4ccco4)C3c3ccco3)sc2c1 (configuration not stated),7.88%
17,COc1cc(O)c2c(=O)c3c(O)c(O)ccc3oc2c1OC,50.1% (active)
18,Cc1ccc(S(=O)(=O)N2CCN(C(=O)COC(=O)/C=C/c3cccc(Cl)c3)CC2)c(C)c1,2.98%
19,O=C(Nc1c(Br)cc2c(c1Br)Cc1cc([N+](=O)[O-])ccc1-2)C(Cl)Cl,-6.68%
20,O=[N+]([O-])c1ccc(COc2ccccc2CN2CCOCC2)cc1,4.81%
21,Cc1c(NS(=O)(=O)c2cccc(C(=O)Nc3ccc(SC(F)F)cc3)c2)c(=O)n(-c2ccccc2)n1C,-4%
22,Cc1nc2ccccc2nc1N/N=C/c1ccc(O)cc1O,9.74%
23,COc1ccc2oc(C(=O)NCc3ccco3)c(C)c2c1,19.2%

row,Compound,inhibition
1,CC(C)C(=O)Nc1cccc(C(=O)Nc2ccc3c(c2)OCO3)c1,-2.73%
2,CC1CCN(C2=NC(=O)/C(=C/c3ccc(O)cc3)S2)CC1,22.4%
3,NC(=O)C1CCN(C(=O)c2cc(S(=O)(=O)N3CCN(c4ccccc4)CC3)ccc2Cl)CC1,8.45%
4,O=C1CCN(Cc2ccccc2)CCN1[C@H](CSc1ccccc1)c1ccccc1,7.38%
5,CN1CCN(/N=C/c2ccc(-c3ccc([N+](=O)[O-])cc3)o2)CC1,4.45%
6,Oc1ccc2nc(Cc3ccccc3)[nH]c2c1,10.9%
7,Cc1cc(C(=O)N/N=C/c2ccc(O)c([N+](=O)[O-])c2)c(C)n1-c1ccc(F)cc1,-6.46%
8,COc1ccc2oc(N)c(C=O)c(=O)c2c1,59.5% (active)
9,CCCCNC(=O)C(C)N(CCN(C)C)C(=O)CCCN1C(=O)NC(c2ccc(Cl)cc2)C(C(=O)OCc2ccccc2)=C1C (configuration not stated),5.26%
10,O=C(CC(O)(C(F)(F)F)C(F)(F)F)Nc1ccc(Cl)c(Cl)c1,53.9% (active)
11,Cc1cccc(-c2nc(Nc3ccc(O)cc3)c3ccccc3n2)c1,62% (active)
12,CCc1ccc(C(=O)C(C)OC(=O)CN2C(=O)NC3(CCCC3)C2=O)cc1 (configuration not stated),0.139%
13,Oc1ccccc1/C=N/n1c(-c2cccs2)n[nH]c1=S,-4.73%
14,C#CCOCCOCCOCCNc1nc(N2CCN(C(=O)Cn3cc(CCO)nn3)CC2)nc(N2CCN(C(=O)Cn3cc(CCCN=C(N)N)nn3)CC2)n1,4.84%
15,NC(=S)c1ccc(C(N)=S)o1,61.8% (active)
16,O=c1nc(NO)ccn1C1CCCO1 (configuration not stated),-3%
17,CCOC(=O)COc1cc(OCC(=O)OCC)c2c(=O)cc(-c3ccccc3)oc2c1,0.414%
18,CCOCCCNC(=O)C(NC(=O)c1ccc(=O)[nH]c1)c1ccc(Cl)cc1 (configuration not stated),62.1% (active)
19,CCOC(=O)c1cccc(NC(=O)CCc2nnc3ccc(N4CCOCC4)nn23)c1,2.86%
20,CCn1c(-c2cccnc2Cl)nc2cc(C)c(C)cc21,2.9%
21,CCN1C(=NCCc2cccnc2)N[C@@H](c2ccccc2)[C@H](C(=O)OC)[C@H]1C,-12.5%
22,O=S(=O)(Cc1ccc(Cl)cc1Cl)c1ccc(Cl)cc1,-0.684%
23,CCn1c(=O)c2cc(C(=O)Nc3cccc(C(C)=O)c3)sc2c2ccccc21,-0.698%
